# Where “and” joins values, the source holds several entries; their conditions need not be identical. Identical values can stand only once. Records with an inconclusive call do not appear. Where a call stands in place of a potency, no number is given. Unmarked numbers belong to inactive results. Calls of active or inactive are those of the source. The call rests on the fitted dose curve; in most records, active means well fitted inhibition curve with a large enough effect; inconclusive means small, poorly fitted or top-dose-only effect; inactive means flat fitted curve, though single readings scatter.
# Legend:
# CRL-7250 = normal cell line; experiment: Cytotoxic Profiling of Annotated Libraries Using Quantitative High-Throughput Screening (AID 1296008); details: Five cell lines viability, CellTiter-Glo ATP luminescence, 48-72 h; max response: hits give low values; further: potency means the concentration at half of the fitted maximal effect
# Procedure, shortened: (§1)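 Cytotoxicity was measured as CellTiter-Glo ATP luminescence, read after 10 min at room temperature. Compound treatment of the cells lasted 48 or 72 hr at 37 degrees Celsius in a qHTS format.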
# HEK293 = experiment: as above; details: Five cell lines viability, CellTiter-Glo ATP luminescence, 48-72 h; max response: hits give low values
# Procedure, shortened: as §1
# HaCat [1] = experiment: as above; details: Five cell lines viability, CellTiter-Glo ATP luminescence, 48-72 h; max response: hits give low values
# Procedure, shortened: as §1
# KB-3-1 = experiment: as above; details: Five cell lines viability, CellTiter-Glo ATP luminescence, 48-72 h; max response: hits give low values
# Procedure, shortened: as §1
# NIH3T3 = experiment: as above; details: Five cell lines viability, CellTiter-Glo ATP luminescence, 48-72 h; max response: hits give low values
# Procedure, shortened: as §1
# HACAT [2] = experiment: qHTS assay to identify novel small-molecules to repurpose for Merkel cell carcinoma treatment (AID 1296009); details: MCC and control cell lines, CellTiter-Glo viability, 72 h; at 44.8 µM (top of the series) unless noted; further: potency means the concentration at half of the fitted maximal effect
# Procedure, shortened: (§2)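 After compound transfer in DMSO, plates were kept 72 hr at 37 degree celsius. Luminescent ATP signal from CellTiter-Glo served as viability measure, normalized against DMSO and no-cell controls.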
# MCC-13 = experiment: as above; details: MCC and control cell lines, CellTiter-Glo viability, 72 h; series mostly up to 46 µM
# Procedure, shortened: as §2
# MCC-26 = experiment: as above; details: MCC and control cell lines, CellTiter-Glo viability, 72 h; series mostly up to 46 µM
# Procedure, shortened: as §2
# P93_24 = experiment: qHTS profiling for inhibitors of Plasmodium falciparum proliferation (AID 504749); details: P. falciparum in erythrocytes, SYBR Green DNA, 72 h; series mostly up to 28.7 µM
# Procedure, shortened: (§3)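 Three-day growth assay of blood-stage parasites in erythrocytes (0.3% parasitemia, 2.5% hematocrit) at 37 C, 5% CO2, quantified by SYBR Green DNA staining after overnight detergent lysis.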
# P94_40 = experiment: as above; details: P. falciparum in erythrocytes, SYBR Green DNA, 72 h; series mostly up to 28.7 µM
# Procedure, shortened: as §3
# PAD = experiment: as above; details: P. falciparum in erythrocytes, SYBR Green DNA, 72 h; series mostly up to 28.7 µM
# Procedure, shortened: as §3
# PC15 = experiment: as above; details: P. falciparum in erythrocytes, SYBR Green DNA, 72 h; series mostly up to 28.7 µM
# Procedure, shortened: as §3
# PC26 = experiment: as above; details: P. falciparum in erythrocytes, SYBR Green DNA, 72 h; series mostly up to 28.7 µM
# Procedure, shortened: as §3
# PC49 = experiment: as above; details: P. falciparum in erythrocytes, SYBR Green DNA, 72 h; series mostly up to 28.7 µM
# Procedure, shortened: as §3
# SC27B = experiment: as above; details: P. falciparum in erythrocytes, SYBR Green DNA, 72 h; series mostly up to 28.7 µM
# Procedure, shortened: as §3
# TAB109 = experiment: as above; details: P. falciparum in erythrocytes, SYBR Green DNA, 72 h; series mostly up to 28.7 µM
# Procedure, shortened: as §3
# TAB113 = experiment: as above; details: P. falciparum in erythrocytes, SYBR Green DNA, 72 h; series mostly up to 28.7 µM
# Procedure, shortened: as §3
# TAB165 = experiment: as above; details: P. falciparum in erythrocytes, SYBR Green DNA, 72 h; series mostly up to 28.7 µM
# Procedure, shortened: as §3
# W2 = experiment: as above; details: P. falciparum in erythrocytes, SYBR Green DNA, 72 h; series mostly up to 28.7 µM
# Procedure, shortened: as §3
# HEK293T = experiment: qHTS assay to identify novel small-molecules to repurpose for Merkel cell carcinoma treatment (AID 1296009); details: MCC and control cell lines, CellTiter-Glo viability, 72 h; series mostly up to 44.8 µM; further: potency means the concentration at half of the fitted maximal effect
# Procedure, shortened: as §2
# Further: nearly all actives have a fitted effect of over 60% in size.
compound,measurement,setting,value
C[C@]12C=CC(=O)N[C@@H]1CC[C@H]1[C@H]3CC[C@@H](C(=O)Nc4cc(C(F)(F)F)ccc4C(F)(F)F)[C@@]3(C)CC[C@@H]12,max response,CRL-7250,-6.18%
same,max response,HEK293,-11%
same,outcome,HaCat [1],inactive
same,max response,KB-3-1,-3.32%
same,outcome,NIH3T3,inactive
same,outcome,HACAT [2],inactive
same,Potency,MCC-13,inactive
same,Potency,MCC-26,inactive
Cc1ncc(-c2ccnc(Nc3ccc(S(C)(=O)=O)cc3)n2)n1C(C)C,Potency,CRL-7250,3.72 µM (active)
same,Potency,HEK293,4.61 µM (active)
same,Potency,HaCat [1],8.33 µM (active) and 5.8 µM (active)
same,Potency,KB-3-1,5.26 µM (active) and 5.17 µM (active)
same,Potency,NIH3T3,13.2 µM (active)
Nc1nc2c(c(=O)[nH]1)N(C=O)[C@H](CNc1ccc(C(=O)N[C@@H](CCC(=O)O)C(=O)O)cc1)CN2,Potency,P93_24,inactive
same,Potency,P94_40,inactive
same,Potency,PAD,inactive
same,Potency,PC15,inactive
same,Potency,PC26,inactive
same,Potency,PC49,inactive
same,Potency,SC27B,inactive
same,Potency,TAB109,inactive
same,Potency,TAB113,inactive
same,Potency,TAB165,inactive
same,Potency,W2,inactive
same,max response,CRL-7250,-8.32%
same,max response,HEK293,-23.4%
same,outcome,HaCat [1],inactive
same,max response,KB-3-1,3.69%
same,outcome,NIH3T3,inactive
same,outcome,HACAT [2],inactive
same,Potency,MCC-13,inactive
same,Potency,MCC-26,inactive
CN(N=O)C(=O)N[C@H]1C(O)OC(CO)[C@@H](O)[C@H]1O (some centres not stated),max response,CRL-7250,-3.47%
same,max response,HEK293,-7.38%
same,outcome,HaCat [1],inactive
same,max response,KB-3-1,2.81%
same,max response,NIH3T3,-17.4%
same,outcome,HACAT [2],inactive
same,Potency,MCC-13,inactive
same,Potency,MCC-26,inactive
C=CC[C@@H]1C=C(C)C[C@H](C)C[C@H](OC)[C@H]2O[C@@](O)(C(=O)C(=O)N3CCCC[C@H]3C(=O)O[C@H](C(C)=C[C@@H]3CC[C@H](O)[C@H](OC)C3)[C@@H](C)[C@@H](O)CC1=O)[C@@H](C)C[C@@H]2OC,max response,CRL-7250,-10%
same,Potency,HEK293,7.43 µM (active)
same,outcome,HaCat [1],inactive
same,outcome,KB-3-1,inactive
same,outcome,NIH3T3,inactive
same,outcome,HACAT [2],inactive
same,Potency,MCC-26,inactive
CC(=O)O[C@]1(C(C)=O)CC[C@H]2[C@@H]3C=C(C)C4=CC(=O)CC[C@]4(C)[C@@H]3CC[C@@]21C,outcome,CRL-7250,inactive
same,max response,HEK293,-9.75%
same,outcome,HaCat [1],inactive; activator
same,outcome,KB-3-1,inactive
same,max response,NIH3T3,4.47%
same,outcome,HACAT [2],inactive; activator
same,Potency,MCC-13,inactive
same,Potency,MCC-26,inactive
CCN1CCN(C(=O)N[C@H](C(=O)N[C@@H]2C(=O)N3C(C(=O)O)=C(CSc4nnnn4C)CS[C@@H]23)c2ccc(O)cc2)C(=O)C1=O,max response,CRL-7250,2.05%
same,outcome,HEK293,inactive
same,max response,HaCat [1],2.66%
same,outcome,KB-3-1,inactive
same,max response,NIH3T3,3.36%
same,outcome,HEK293T,inactive [at 9.27 µM]
same,"activity change, negative = cytotoxicity",MCC-13,4.78% [at 9.22 µM]
same,"activity change, negative = cytotoxicity",MCC-26,-6.39% [at 9.22 µM]
Cc1coc2c1C(=O)C(=O)c1c-2ccc2c(C)cccc12,max response,CRL-7250,-23.2%
same,max response,HEK293,-8.46%
same,outcome,HaCat [1],inactive
same,outcome,KB-3-1,inactive
same,max response,NIH3T3,-4.31% and -4.38%
same,outcome,HACAT [2],inactive
same,Potency,MCC-13,inactive
same,Potency,MCC-26,inactive
CC(=O)N1CCN(c2ccc(OCc3nn(C)c(C)c3-c3cccc4c(CCCOc5cccc6ccccc56)c(C(=O)O)n(Cc5cccnc5)c34)cc2)CC1,outcome,CRL-7250,inactive
same,max response,HEK293,-15.3%
same,outcome,HaCat [1],inactive
same,outcome,KB-3-1,inactive
same,max response,NIH3T3,-8.89%
same,outcome,HACAT [2],inactive
same,Potency,MCC-13,inactive
same,Potency,MCC-26,16.6 µM (active)
COC(=O)[C@H](CCCN=C(N)N)NS(=O)(=O)c1ccc(C)cc1,outcome,CRL-7250,inactive
same,outcome,HEK293,inactive
same,max response,HaCat [1],0.0008%
same,max response,KB-3-1,-0.67%
same,max response,NIH3T3,2.63%
same,Potency,HEK293T,inactive
same,Potency,MCC-13,inactive
same,Potency,MCC-26,inactive
NC(=O)Nc1cc(-c2ccc(CN3CCOCC3)cc2)sc1C(N)=O,Potency,CRL-7250,13.2 µM (active)
same,Potency,HEK293,5.26 µM (active)
same,Potency,HaCat [1],332 nM (active)
same,Potency,KB-3-1,7.43 µM (active)
same,Potency,NIH3T3,0.662 µM (active)
same,Potency,MCC-13,inactive
O=C(C[C@@H]1CC=CCCC(=O)O[C@H](c2ccccc2)CNC1=O)NCc1ccc(Cl)cc1,outcome,CRL-7250,inactive
same,max response,HEK293,-3.28%
same,outcome,HaCat [1],inactive
same,outcome,KB-3-1,inactive
same,max response,NIH3T3,-2.63%
same,outcome,HACAT [2],inactive
same,Potency,MCC-13,inactive
same,Potency,MCC-26,inactive
O=C1NC(O)CCN1[C@@H]1O[C@H](CO)[C@H](O)[C@H]1O (some centres not stated),max response,CRL-7250,-71.1%
same,max response,HEK293,-3.17%
same,outcome,HaCat [1],inactive
same,max response,KB-3-1,-2.55%
same,max response,NIH3T3,1.52%
same,outcome,HACAT [2],inactive
same,Potency,MCC-13,inactive
same,Potency,MCC-26,inactive
CC(C=CC(=O)NO)=C[C@@H](C)C(=O)c1ccc(N(C)C)cc1,Potency,CRL-7250,5.26 µM (active)
same,Potency,HEK293,1.05 µM (active)
same,Potency,HaCat [1],2960 nM (active)
same,Potency,KB-3-1,1.18 µM (active)
same,Potency,NIH3T3,1.48 µM (active)
same,Potency,MCC-13,8.33 µM (active)
NC1=N[C@H]2[C@H](CS[C@H]2CCCCC(=O)O)N1,outcome,CRL-7250,inactive
same,max response,HEK293,-4.7%
same,outcome,HaCat [1],inactive
same,outcome,KB-3-1,inactive
same,max response,NIH3T3,-0.4%
same,outcome,HACAT [2],inactive [at 17.4 µM]
same,Potency,MCC-13,inactive
same,Potency,MCC-26,inactive
COc1ccc([C@@H]2CNC(=O)C2)cc1OC1CCCC1,Potency,P93_24,inactive
same,Potency,P94_40,inactive
same,Potency,PAD,inactive
same,Potency,PC15,inactive
same,Potency,PC26,inactive
same,Potency,PC49,inactive
same,Potency,SC27B,inactive
same,Potency,TAB109,inactive
same,Potency,TAB113,inactive
same,Potency,TAB165,inactive
same,Potency,W2,inactive
same,outcome,CRL-7250,inactive
same,max response,HEK293,2.8%
same,outcome,HaCat [1],inactive
same,outcome,KB-3-1,inactive
same,outcome,NIH3T3,inactive
same,outcome,HACAT [2],inactive
same,Potency,MCC-13,inactive
same,Potency,MCC-26,inactive

# Reference: PubChem BioAssay (NCATS)
